Measurements as given in the supplement of paper PMC11732987, “Enantioselective OTUD7B fragment discovery through chemoproteomics screening and high-throughput optimisation” (Communications Chemistry, 2025).

How the values were obtained:
Assay in all cases: log2 ratio of Biotin-Ahx-Ub-VS probe labelling (compound/DMSO); higher = less target engagement, active = hit call of the paper (q ≤ 0.05, log2 ratio ≤ -1)
Settings in all cases: treatment time: 3 h
[1] = compound: CCC1N(CCc2sccc12)C(=O)CCl
Outline: (§1)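 HEK293T lysate (495 µg per sample, in Tris/CHAPS/IGEPAL buffer with protease inhibitors) was exposed in triplicate to compound at 50 or 200 µM, or to DMSO, for 3 h, then to Biotin-Ahx-Ub-VS (0.5 µM final) for 1 h. The labelled DUBs were enriched on NeutrAvidin, digested with LysC and trypsin, and analysed by diaPASEF LC-MS/MS. Average base-two log ratios of compound over DMSO came from median-normalised label-free quantities by unpaired t-test. Only proteins with at least 2 unique peptides were used.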

[2] = compound: CN1c2ccccc2C(CS1(=O)=O)NC(=O)CCl
Outline: as §1

[3] = compound: Cl.ClCC(=O)N1CCc2ncncc2C1
Outline: as §1

[4] = compound: Cl.Cn1ncc2C(CCCc12)NC(=O)CCl
Outline: as §1

[5] = compound: ClCC(=O)NC1CCOc2ccccc12
Outline: as §1

[6] = compound: ClCC(=O)NC1CCCc2ccccc12
Outline: (§2)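 These values are averaged ratios of compound to vehicle, tested by unpaired t-test. HEK293T lysate (495 µg per sample) was preincubated in triplicate with compound across a concentration series or vehicle for 3 h and then with Biotin-Ahx-Ub-VS at 0.5 µM final for 1 h. Deubiquitinases carrying the probe were NeutrAvidin-enriched, digested with LysC and trypsin, and measured by diaPASEF LC-MS/MS. Ratios are expressed as log2 from global-median-normalised Spectronaut label-free quantities, and only proteins with two or more unique peptides were included.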

[7] = compound: ClCC(=O)N[C@@H]1CCCc2ccccc12
Outline: as §2

[8] = compound: ClCC(=O)N[C@H]1CCCc2ccccc12
Outline: as §2

[9] = compound: CCC1N(CCc2cc(OC)c(Cl)cc12)C(=O)CCl
Outline: as §1

[10] = compound: CCCC1N(CCc2cc(OC)c(OC)cc12)C(=O)CCl
Outline: as §1

Measured: log2 ratio of Biotin-Ahx-Ub-VS probe labelling

USP48 (UniProt Q86UV5)
Chain of UniProt Q86UV5 (Q86UV5 whole entry): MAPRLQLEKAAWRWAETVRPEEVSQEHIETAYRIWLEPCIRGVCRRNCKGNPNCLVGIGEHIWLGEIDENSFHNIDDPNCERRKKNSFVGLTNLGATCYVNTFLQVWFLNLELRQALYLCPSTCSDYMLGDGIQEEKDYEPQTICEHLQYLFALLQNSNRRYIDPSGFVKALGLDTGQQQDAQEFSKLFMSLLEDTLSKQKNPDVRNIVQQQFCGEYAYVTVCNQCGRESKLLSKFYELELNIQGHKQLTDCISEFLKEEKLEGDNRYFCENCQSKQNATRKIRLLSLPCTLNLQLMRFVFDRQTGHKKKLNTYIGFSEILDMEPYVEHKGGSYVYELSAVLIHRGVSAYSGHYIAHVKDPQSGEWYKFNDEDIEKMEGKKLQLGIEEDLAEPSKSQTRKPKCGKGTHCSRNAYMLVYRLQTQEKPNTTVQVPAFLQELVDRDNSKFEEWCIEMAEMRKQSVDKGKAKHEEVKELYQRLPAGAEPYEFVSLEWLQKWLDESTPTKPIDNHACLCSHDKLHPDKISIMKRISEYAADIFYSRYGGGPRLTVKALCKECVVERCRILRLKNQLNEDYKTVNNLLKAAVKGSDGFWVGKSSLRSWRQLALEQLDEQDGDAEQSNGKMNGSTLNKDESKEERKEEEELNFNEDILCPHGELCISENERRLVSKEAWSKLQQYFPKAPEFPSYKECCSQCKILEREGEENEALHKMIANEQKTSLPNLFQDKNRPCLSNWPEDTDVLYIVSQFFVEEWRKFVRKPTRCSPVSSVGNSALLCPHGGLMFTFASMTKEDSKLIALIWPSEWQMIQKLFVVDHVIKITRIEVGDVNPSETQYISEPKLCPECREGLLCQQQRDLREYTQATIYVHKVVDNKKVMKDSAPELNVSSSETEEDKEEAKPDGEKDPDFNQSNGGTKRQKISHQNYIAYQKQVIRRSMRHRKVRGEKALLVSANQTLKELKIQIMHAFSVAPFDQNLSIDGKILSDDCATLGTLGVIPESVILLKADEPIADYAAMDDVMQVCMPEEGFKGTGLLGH
inactive: [1]; compound concentration: 50uM 0.0438 | [1]; compound concentration: 200uM -0.229 | [2]; compound concentration: 50uM -0.0584 | [2]; compound concentration: 200uM -0.173 | [3]; compound concentration: 50uM 0.0472 | [3]; compound concentration: 200uM -0.0578 | [4]; compound concentration: 50uM 0.11 | [4]; compound concentration: 200uM -0.141 | [5]; compound concentration: 50uM -0.181 | [5]; compound concentration: 200uM 0.181 | [6]; compound concentration: 0.78uM -0.207 | [6]; compound concentration: 1.56uM -0.126 | [6]; compound concentration: 3.13uM -0.133 | [6]; compound concentration: 6.25uM -0.353 | [6]; compound concentration: 12.5uM -0.196 | [6]; compound concentration: 25uM -0.157 | [6]; compound concentration: 50uM -0.212 | [6]; compound concentration: 100uM -0.103 | [6]; compound concentration: 200uM -0.378 | [7]; compound concentration: 0.78uM -0.118 | [7]; compound concentration: 1.56uM 0.0156 | [7]; compound concentration: 3.13uM -0.424 | [7]; compound concentration: 6.25uM -0.193 | [7]; compound concentration: 12.5uM -0.0735 | [7]; compound concentration: 25uM -0.174 | [7]; compound concentration: 50uM -0.19 | [7]; compound concentration: 100uM -0.106 | [7]; compound concentration: 200uM -0.351 | [8]; compound concentration: 0.78uM -0.189 | [8]; compound concentration: 1.56uM -0.192 | [8]; compound concentration: 3.13uM -0.141 | [8]; compound concentration: 6.25uM -0.00525 | [8]; compound concentration: 12.5uM -0.0911 | [8]; compound concentration: 25uM -0.00111 | [8]; compound concentration: 50uM -0.0046 | [8]; compound concentration: 100uM -0.171 | [8]; compound concentration: 200uM -0.203 | [9]; compound concentration: 50uM -0.171 | [9]; compound concentration: 200uM -0.314 | [10]; compound concentration: 50uM -0.217 | [10]; compound concentration: 200uM -0.148

USP14 (UniProt P54578)
Chain of UniProt P54578 (P54578 whole entry): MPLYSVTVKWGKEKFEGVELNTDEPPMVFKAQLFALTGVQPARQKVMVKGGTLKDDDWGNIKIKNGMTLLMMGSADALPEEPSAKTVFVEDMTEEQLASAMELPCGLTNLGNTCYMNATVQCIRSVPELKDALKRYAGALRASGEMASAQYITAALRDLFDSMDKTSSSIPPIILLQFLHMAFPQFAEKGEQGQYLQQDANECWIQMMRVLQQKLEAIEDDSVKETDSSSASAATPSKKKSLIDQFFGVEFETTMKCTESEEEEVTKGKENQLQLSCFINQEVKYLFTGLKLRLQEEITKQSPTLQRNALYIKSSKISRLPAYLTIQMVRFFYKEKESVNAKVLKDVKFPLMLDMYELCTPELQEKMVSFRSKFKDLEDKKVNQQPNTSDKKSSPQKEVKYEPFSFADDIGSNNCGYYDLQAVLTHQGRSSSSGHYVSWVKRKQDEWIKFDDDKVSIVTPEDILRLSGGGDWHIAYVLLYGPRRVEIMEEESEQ
inactive: [1]; compound concentration: 50uM -0.3 | [1]; compound concentration: 200uM -0.357 | [2]; compound concentration: 50uM -0.167 | [2]; compound concentration: 200uM -0.105 | [3]; compound concentration: 50uM 0.049 | [3]; compound concentration: 200uM -0.23 | [4]; compound concentration: 50uM 0.132 | [4]; compound concentration: 200uM 0.0271 | [5]; compound concentration: 50uM -0.194 | [5]; compound concentration: 200uM -0.0567 | [6]; compound concentration: 0.78uM -0.378 | [6]; compound concentration: 1.56uM -0.128 | [6]; compound concentration: 3.13uM -0.334 | [6]; compound concentration: 6.25uM -0.143 | [6]; compound concentration: 12.5uM -0.315 | [6]; compound concentration: 25uM -0.455 | [6]; compound concentration: 50uM -0.285 | [6]; compound concentration: 100uM -0.509 | [6]; compound concentration: 200uM -0.231 | [7]; compound concentration: 0.78uM -0.393 | [7]; compound concentration: 1.56uM -0.0826 | [7]; compound concentration: 3.13uM -0.368 | [7]; compound concentration: 6.25uM -0.447 | [7]; compound concentration: 12.5uM -0.296 | [7]; compound concentration: 25uM -0.25 | [7]; compound concentration: 50uM -0.116 | [7]; compound concentration: 100uM -0.289 | [7]; compound concentration: 200uM -0.289 | [8]; compound concentration: 0.78uM -0.158 | [8]; compound concentration: 1.56uM -0.187 | [8]; compound concentration: 3.13uM -0.308 | [8]; compound concentration: 6.25uM -0.249 | [8]; compound concentration: 12.5uM -0.442 | [8]; compound concentration: 25uM -0.253 | [8]; compound concentration: 50uM -0.322 | [8]; compound concentration: 100uM -0.332 | [8]; compound concentration: 200uM -0.157 | [9]; compound concentration: 50uM -0.071 | [9]; compound concentration: 200uM -0.127 | [10]; compound concentration: 50uM -0.132 | [10]; compound concentration: 200uM 0.0879
